In the supplement of paper PMC10849652:
About 8,800 targets were measured; listed, in parts, are those with a hit and a random draw of the rest. About 0.5% of all pairs of compound and target were hits.

Columns and labels:
Experiment in all cases: log2 fold change, soluble protein after heating vs DMSO (PISA); higher = thermal stabilisation; K562 lysate, 10 uM; active = over 0.2 and 3.5 SD of the protein, either way, in both replicates (recomputed)
lapatinib = compound: CS(=O)(=O)CCNCc1ccc(-c2ccc3ncnc(Nc4ccc(OCc5cccc(F)c5)c(Cl)c4)c3c2)o1 [lapatinib]
Method in brief: (§1)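 Thermal stability, expressed as log-two fold change relative to solvent controls, is given from duplicates. Crude K562 extract in PBS pH 7.4 with 1 mM MgCl2, at 1 mg/mL protein, was treated with 10 μM compound for 30 min and heated in aliquots for 3 min across 48°C-58°C. After pooling, adjustment to 0.5% NP-40 at 4°C and centrifugation at 21,000xg for 90 min, supernatant protein was measured by TMTpro 16plex LC-MS/MS with channel sums equalised.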

pictilisib = compound: CS(=O)(=O)N1CCN(Cc2cc3nc(-c4cccc5[nH]ncc45)nc(N4CCOCC4)c3s2)CC1 [pictilisib]
Method in brief: as §1

crizotinib = compound: C[C@@H](Oc1cc(-c2cnn(C3CCNCC3)c2)cnc1N)c1c(Cl)ccc(F)c1Cl [crizotinib]
Method in brief: as §1

[1] = compound: C[C@H](C1=CC=C(C=C1)C(=O)NC2=C3C=CNC3=NC=C2)N
Method in brief: as §1

duvelisib = compound: C[C@H](Nc1ncnc2nc[nH]c12)c1cc2cccc(Cl)c2c(=O)n1-c1ccccc1 [duvelisib]
Method in brief: as §1

gandotinib = compound: Cc1cc(Nc2cc(CN3CCOCC3)c3nc(C)c(Cc4ccc(Cl)cc4F)n3n2)n[nH]1 [gandotinib]
Method in brief: as §1

tozasertib = compound: Cc1cc(Nc2cc(N3CCN(C)CC3)nc(Sc3ccc(NC(=O)C4CC4)cc3)n2)n[nH]1 [tozasertib]
Method in brief: as §1

doramapimod = compound: Cc1ccc(-n2nc(C(C)(C)C)cc2NC(=O)Nc2ccc(OCCN3CCOCC3)c3ccccc23)cc1 [doramapimod]
Method in brief: as §1

bafetinib = compound: Cc1ccc(NC(=O)c2ccc(CN3CC[C@H](N(C)C)C3)c(C(F)(F)F)c2)cc1Nc1nccc(-c2cncnc2)n1 [bafetinib]
Method in brief: as §1

[2] = compound: Cc1cccc(CC(=O)N2CCc3c2ccc(-c2cn(C)c4ncnc(N)c24)c3F)n1
Method in brief: as §1

nilotinib = compound: Cc1cn(-c2cc(NC(=O)c3ccc(C)c(Nc4nccc(-c5cccnc5)n4)c3)cc(C(F)(F)F)c2)cn1 [nilotinib]
Method in brief: as §1

[3] = compound: Cc1nc(Nc2n[nH]c3c2CN(C(=O)N[C@H](CN(C)C)c2ccccc2)C3(C)C)c2sccc2n1
Method in brief: as §1

dasatinib = compound: Cc1nc(Nc2ncc(C(=O)Nc3c(C)cccc3Cl)s2)cc(N2CCN(CCO)CC2)n1 [dasatinib]
Method in brief: as §1

[4] = compound: Cc1ncc(-c2ccnc(Nc3ccc(S(C)(=O)=O)cc3)n2)n1C(C)C
Method in brief: as §1

[5] = compound: Cn1cc(-c2ccc3c(c2)CCN3C(=O)Cc2cccc(C(F)(F)F)c2)c2c(N)ncnc21
Method in brief: as §1

quisinostat = compound: Cn1cc(CNCC2CCN(c3ncc(C(=O)NO)cn3)CC2)c2ccccc21 [quisinostat]
Method in brief: as §1

tipifarnib = compound: Cn1cncc1[C@@](N)(c1ccc(Cl)cc1)c1ccc2c(c1)c(-c1cccc(Cl)c1)cc(=O)n2C [tipifarnib]
Method in brief: as §1

[6] = compound: NC(=O)Nc1cc(-c2cccc(F)c2)sc1C(=O)N[C@H]1CCCNC1
Method in brief: as §1

[7] = compound: NC(=O)c1cnc(N[C@@H]2CCCC[C@@H]2N)nc1Nc1cccc(-n2nccn2)c1
Method in brief: as §1

[8] = compound: NC1(c2ccc(-c3nc4ccn5c(=O)[nH]nc5c4cc3-c3ccccc3)cc2)CCC1
Method in brief: as §1

Measured: log2 fold change

PAK1 (UniProt Q13153)
UniProt Q13153, sequence (Q13153 whole entry, looked up): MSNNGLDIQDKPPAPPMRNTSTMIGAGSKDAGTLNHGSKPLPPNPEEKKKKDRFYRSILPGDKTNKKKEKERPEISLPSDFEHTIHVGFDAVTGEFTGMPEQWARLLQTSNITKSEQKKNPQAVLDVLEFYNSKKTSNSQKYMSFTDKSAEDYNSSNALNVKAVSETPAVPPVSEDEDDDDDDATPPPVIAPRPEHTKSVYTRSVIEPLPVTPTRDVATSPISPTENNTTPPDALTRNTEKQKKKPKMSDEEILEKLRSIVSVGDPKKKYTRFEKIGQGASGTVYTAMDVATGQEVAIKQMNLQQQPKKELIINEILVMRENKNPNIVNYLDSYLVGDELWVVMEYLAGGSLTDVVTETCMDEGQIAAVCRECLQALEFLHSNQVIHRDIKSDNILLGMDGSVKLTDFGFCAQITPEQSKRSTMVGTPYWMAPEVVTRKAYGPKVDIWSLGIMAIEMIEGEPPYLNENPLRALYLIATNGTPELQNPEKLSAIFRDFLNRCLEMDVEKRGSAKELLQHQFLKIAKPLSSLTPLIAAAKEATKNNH
inactive: lapatinib -0.037 | pictilisib -0.034 | crizotinib 0.019 | [1] -0.117 | duvelisib 0.044 | gandotinib -0.011 | tozasertib -0.02 | doramapimod -0.035 | bafetinib 0.002 | [2] -0.005 | nilotinib 0.028 | [3] 0.02 | dasatinib 0.046 | [4] 0.012 | [5] -0.024 | quisinostat 0.044 | tipifarnib -0.053 | [6] -0.028 | [7] -0.025 | [8] -0.012

NIFK (UniProt Q9BYG3)
inactive: lapatinib -0.004 | pictilisib -0.019 | crizotinib -0.033 | [1] -0.027 | duvelisib 0.009 | gandotinib 0 | tozasertib 0.036 | doramapimod -0.009 | bafetinib -0.026 | [2] 0.064 | nilotinib 0.033 | [3] -0.003 | dasatinib -0.012 | [4] 0.035 | [5] -0.01 | quisinostat -0.042 | tipifarnib 0.002 | [6] 0.037 | [7] -0.016 | [8] -0.038

NOC2L (UniProt Q9Y3T9)
inactive: lapatinib -0.049 | pictilisib -0.012 | crizotinib -0.077 | [1] -0.004 | duvelisib -0.074 | gandotinib -0.037 | tozasertib -0.015 | doramapimod 0.03 | bafetinib -0.137 | [2] 0.09 | nilotinib 0.027 | [3] 0.022 | dasatinib -0.03 | [4] -0.046 | [5] -0.052 | quisinostat -0.082 | tipifarnib -0.087 | [6] 0.058 | [7] 0.014 | [8] -0.019

MSH2 (UniProt P43246)
inactive: lapatinib -0.005 | pictilisib -0.003 | crizotinib -0.04 | [1] 0.028 | duvelisib -0.001 | gandotinib -0.068 | tozasertib 0.002 | doramapimod 0.013 | bafetinib -0.026 | [2] 0.002 | nilotinib -0.005 | [3] -0.008 | dasatinib -0.038 | [4] -0.01 | [5] 0.01 | quisinostat -0.08 | tipifarnib 0.004 | [6] 0.046 | [7] 0.016 | [8] -0.017

MRPL51 (UniProt Q4U2R6)
inactive: lapatinib -0.051 | pictilisib -0.016 | crizotinib 0.056 | [1] -0.201 | duvelisib -0.004 | gandotinib 0.058 | tozasertib 0.083 | doramapimod -0.247 | bafetinib 0.02 | [2] 0.091 | nilotinib -0.029 | [3] -0.006 | dasatinib -0.056 | [4] -0.054 | [5] -0.055 | tipifarnib -0.003 | [6] 0.055 | [7] -0.003 | [8] 0.024
active: quisinostat 0.27

MVB12A (UniProt Q96EY5)
inactive: lapatinib 0.012 | pictilisib -0.027 | crizotinib -0.025 | [1] 0 | duvelisib -0.04 | gandotinib -0.031 | tozasertib -0.046 | doramapimod 0.012 | bafetinib -0.015 | [2] -0.031 | nilotinib -0.025 | [3] -0.05 | dasatinib 0.006 | [4] 0.008 | [5] 0.04 | quisinostat 0.033 | tipifarnib 0.032 | [6] 0.022 | [7] -0.009 | [8] 0.036

NBN (UniProt O60934)
UniProt O60934, sequence (O60934 whole entry, looked up): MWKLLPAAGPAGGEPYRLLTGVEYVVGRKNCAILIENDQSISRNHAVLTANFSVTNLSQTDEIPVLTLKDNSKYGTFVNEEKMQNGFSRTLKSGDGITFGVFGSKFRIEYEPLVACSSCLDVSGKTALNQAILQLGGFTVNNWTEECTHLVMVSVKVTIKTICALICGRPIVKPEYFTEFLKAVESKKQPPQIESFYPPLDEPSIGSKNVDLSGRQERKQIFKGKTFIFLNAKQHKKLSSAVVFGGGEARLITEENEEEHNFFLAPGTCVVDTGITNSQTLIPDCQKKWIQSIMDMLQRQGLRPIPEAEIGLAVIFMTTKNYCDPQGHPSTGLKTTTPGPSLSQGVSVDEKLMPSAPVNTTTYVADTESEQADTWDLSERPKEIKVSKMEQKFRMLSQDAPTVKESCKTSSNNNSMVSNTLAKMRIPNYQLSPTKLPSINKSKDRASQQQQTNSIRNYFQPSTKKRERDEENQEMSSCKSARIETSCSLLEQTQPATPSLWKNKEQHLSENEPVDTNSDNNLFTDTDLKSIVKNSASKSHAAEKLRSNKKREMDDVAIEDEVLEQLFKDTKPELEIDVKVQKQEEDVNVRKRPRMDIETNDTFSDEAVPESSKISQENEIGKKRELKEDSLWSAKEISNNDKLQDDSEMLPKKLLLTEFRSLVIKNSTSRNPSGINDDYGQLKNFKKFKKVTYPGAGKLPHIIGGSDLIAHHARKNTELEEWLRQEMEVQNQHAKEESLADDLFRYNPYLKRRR
inactive: lapatinib 0.008 | pictilisib -0.006 | crizotinib -0.028 | [1] 0.033 | duvelisib -0.006 | gandotinib -0.05 | tozasertib 0.032 | doramapimod 0.001 | bafetinib -0.016 | [2] -0.026 | nilotinib 0.004 | [3] 0.013 | dasatinib -0.019 | [4] 0.037 | [5] 0.03 | quisinostat 0.011 | tipifarnib 0.005 | [6] 0.046 | [7] -0.024 | [8] -0.015

MYD88 isoform 6 (UniProt Q99836)
UniProt Q99836, sequence (Q99836 whole entry, looked up): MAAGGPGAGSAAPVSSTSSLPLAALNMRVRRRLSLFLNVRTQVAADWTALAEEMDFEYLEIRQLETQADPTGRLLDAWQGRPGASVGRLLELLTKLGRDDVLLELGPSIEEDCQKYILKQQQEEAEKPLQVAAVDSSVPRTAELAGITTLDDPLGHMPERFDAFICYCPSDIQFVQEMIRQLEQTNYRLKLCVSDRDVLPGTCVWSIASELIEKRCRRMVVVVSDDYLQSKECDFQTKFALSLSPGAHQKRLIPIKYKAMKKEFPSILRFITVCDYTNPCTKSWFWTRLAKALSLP
inactive: lapatinib 0.014 | pictilisib -0.006 | crizotinib -0.007 | [1] -0.032 | duvelisib 0.03 | gandotinib -0.009 | tozasertib 0.068 | doramapimod 0.019 | bafetinib -0.018 | [2] 0 | nilotinib -0.003 | [3] 0.001 | dasatinib -0.021 | [4] -0.027 | [5] 0.024 | quisinostat -0.033 | tipifarnib 0.004 | [6] 0 | [7] 0.03 | [8] 0.054

NQO1 (UniProt P15559)
UniProt P15559, sequence (P15559 whole entry, looked up): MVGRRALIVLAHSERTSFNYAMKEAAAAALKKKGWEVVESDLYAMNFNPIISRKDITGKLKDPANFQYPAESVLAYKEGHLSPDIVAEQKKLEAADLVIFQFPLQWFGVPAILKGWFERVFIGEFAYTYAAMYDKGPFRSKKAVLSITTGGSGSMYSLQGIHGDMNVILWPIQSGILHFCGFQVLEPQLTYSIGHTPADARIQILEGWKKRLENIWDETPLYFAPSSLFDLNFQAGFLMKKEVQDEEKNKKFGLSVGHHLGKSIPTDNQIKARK
inactive: lapatinib -0.055 | pictilisib -0.048 | crizotinib -0.04 | [1] -0.074 | duvelisib 0.012 | gandotinib 0.009 | tozasertib 0.022 | bafetinib -0.023 | nilotinib 0.051 | [3] -0.031 | dasatinib 0.244 | [4] 0.022 | [5] -0.104 | quisinostat 0.021 | tipifarnib 0.042 | [6] 0.042 | [7] -0.027 | [8] 0.056
active: doramapimod -0.333 | [2] 0.262

MSI2 (UniProt Q96DH6)
inactive: lapatinib 0 | pictilisib -0.057 | crizotinib 0.036 | [1] 0.024 | duvelisib -0.052 | gandotinib -0.031 | tozasertib 0.01 | bafetinib -0.066 | [2] 0.07 | nilotinib -0.089 | [3] 0.011 | dasatinib 0.01 | [4] 0.009 | [5] 0.049 | quisinostat 0.023 | tipifarnib -0.057 | [6] 0.029 | [7] 0.028 | [8] -0.016
active: doramapimod -0.23

NCAPG (UniProt Q9BPX3)
inactive: lapatinib -0.029 | pictilisib 0 | crizotinib -0.074 | [1] -0.028 | duvelisib -0.007 | gandotinib -0.094 | tozasertib -0.011 | doramapimod 0.026 | bafetinib -0.035 | [2] 0.011 | nilotinib 0.01 | [3] 0.002 | dasatinib -0.062 | [4] 0 | [5] 0.007 | quisinostat -0.08 | tipifarnib 0 | [6] 0.012 | [7] -0.004 | [8] -0.019

MSH3 (UniProt P20585)
UniProt P20585, sequence (P20585 whole entry, looked up): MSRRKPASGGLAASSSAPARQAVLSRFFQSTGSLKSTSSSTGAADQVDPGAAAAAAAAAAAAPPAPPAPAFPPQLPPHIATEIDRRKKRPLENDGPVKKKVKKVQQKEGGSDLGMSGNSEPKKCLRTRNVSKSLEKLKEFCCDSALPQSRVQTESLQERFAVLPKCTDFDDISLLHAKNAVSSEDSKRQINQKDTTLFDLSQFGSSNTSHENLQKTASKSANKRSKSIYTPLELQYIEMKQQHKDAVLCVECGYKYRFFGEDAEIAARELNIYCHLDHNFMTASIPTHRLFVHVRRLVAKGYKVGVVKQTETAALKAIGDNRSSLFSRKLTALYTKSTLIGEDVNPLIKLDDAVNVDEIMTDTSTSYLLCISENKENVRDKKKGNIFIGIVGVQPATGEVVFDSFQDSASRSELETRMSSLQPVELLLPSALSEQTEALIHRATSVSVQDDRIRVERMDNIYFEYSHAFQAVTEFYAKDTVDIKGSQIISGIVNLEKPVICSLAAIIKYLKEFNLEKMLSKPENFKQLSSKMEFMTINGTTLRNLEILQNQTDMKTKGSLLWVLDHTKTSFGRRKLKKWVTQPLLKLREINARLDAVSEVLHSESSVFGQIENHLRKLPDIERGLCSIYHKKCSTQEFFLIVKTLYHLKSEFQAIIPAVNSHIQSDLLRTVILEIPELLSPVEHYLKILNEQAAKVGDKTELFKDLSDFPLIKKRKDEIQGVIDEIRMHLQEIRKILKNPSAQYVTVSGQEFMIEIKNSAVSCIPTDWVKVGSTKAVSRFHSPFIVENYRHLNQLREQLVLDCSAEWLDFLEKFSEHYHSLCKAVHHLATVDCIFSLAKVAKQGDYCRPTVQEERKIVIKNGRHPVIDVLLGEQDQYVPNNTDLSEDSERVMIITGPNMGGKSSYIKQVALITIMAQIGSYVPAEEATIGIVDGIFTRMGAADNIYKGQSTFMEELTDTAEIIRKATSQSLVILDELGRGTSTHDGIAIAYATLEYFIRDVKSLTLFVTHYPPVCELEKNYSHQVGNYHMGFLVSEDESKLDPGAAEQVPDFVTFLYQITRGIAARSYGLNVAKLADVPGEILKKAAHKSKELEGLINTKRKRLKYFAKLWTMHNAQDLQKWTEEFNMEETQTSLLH
inactive: lapatinib -0.021 | pictilisib -0.005 | crizotinib -0.004 | [1] -0.018 | duvelisib -0.001 | gandotinib -0.019 | tozasertib 0.021 | doramapimod 0.019 | bafetinib -0.003 | [2] 0.028 | nilotinib -0.007 | [3] 0.034 | dasatinib -0.03 | [4] 0.028 | [5] 0.014 | quisinostat -0.037 | tipifarnib -0.001 | [6] -0.003 | [7] 0.011 | [8] -0.035

MYH11 isoform 2 (UniProt P35749)
UniProt P35749, sequence (P35749 whole entry, looked up): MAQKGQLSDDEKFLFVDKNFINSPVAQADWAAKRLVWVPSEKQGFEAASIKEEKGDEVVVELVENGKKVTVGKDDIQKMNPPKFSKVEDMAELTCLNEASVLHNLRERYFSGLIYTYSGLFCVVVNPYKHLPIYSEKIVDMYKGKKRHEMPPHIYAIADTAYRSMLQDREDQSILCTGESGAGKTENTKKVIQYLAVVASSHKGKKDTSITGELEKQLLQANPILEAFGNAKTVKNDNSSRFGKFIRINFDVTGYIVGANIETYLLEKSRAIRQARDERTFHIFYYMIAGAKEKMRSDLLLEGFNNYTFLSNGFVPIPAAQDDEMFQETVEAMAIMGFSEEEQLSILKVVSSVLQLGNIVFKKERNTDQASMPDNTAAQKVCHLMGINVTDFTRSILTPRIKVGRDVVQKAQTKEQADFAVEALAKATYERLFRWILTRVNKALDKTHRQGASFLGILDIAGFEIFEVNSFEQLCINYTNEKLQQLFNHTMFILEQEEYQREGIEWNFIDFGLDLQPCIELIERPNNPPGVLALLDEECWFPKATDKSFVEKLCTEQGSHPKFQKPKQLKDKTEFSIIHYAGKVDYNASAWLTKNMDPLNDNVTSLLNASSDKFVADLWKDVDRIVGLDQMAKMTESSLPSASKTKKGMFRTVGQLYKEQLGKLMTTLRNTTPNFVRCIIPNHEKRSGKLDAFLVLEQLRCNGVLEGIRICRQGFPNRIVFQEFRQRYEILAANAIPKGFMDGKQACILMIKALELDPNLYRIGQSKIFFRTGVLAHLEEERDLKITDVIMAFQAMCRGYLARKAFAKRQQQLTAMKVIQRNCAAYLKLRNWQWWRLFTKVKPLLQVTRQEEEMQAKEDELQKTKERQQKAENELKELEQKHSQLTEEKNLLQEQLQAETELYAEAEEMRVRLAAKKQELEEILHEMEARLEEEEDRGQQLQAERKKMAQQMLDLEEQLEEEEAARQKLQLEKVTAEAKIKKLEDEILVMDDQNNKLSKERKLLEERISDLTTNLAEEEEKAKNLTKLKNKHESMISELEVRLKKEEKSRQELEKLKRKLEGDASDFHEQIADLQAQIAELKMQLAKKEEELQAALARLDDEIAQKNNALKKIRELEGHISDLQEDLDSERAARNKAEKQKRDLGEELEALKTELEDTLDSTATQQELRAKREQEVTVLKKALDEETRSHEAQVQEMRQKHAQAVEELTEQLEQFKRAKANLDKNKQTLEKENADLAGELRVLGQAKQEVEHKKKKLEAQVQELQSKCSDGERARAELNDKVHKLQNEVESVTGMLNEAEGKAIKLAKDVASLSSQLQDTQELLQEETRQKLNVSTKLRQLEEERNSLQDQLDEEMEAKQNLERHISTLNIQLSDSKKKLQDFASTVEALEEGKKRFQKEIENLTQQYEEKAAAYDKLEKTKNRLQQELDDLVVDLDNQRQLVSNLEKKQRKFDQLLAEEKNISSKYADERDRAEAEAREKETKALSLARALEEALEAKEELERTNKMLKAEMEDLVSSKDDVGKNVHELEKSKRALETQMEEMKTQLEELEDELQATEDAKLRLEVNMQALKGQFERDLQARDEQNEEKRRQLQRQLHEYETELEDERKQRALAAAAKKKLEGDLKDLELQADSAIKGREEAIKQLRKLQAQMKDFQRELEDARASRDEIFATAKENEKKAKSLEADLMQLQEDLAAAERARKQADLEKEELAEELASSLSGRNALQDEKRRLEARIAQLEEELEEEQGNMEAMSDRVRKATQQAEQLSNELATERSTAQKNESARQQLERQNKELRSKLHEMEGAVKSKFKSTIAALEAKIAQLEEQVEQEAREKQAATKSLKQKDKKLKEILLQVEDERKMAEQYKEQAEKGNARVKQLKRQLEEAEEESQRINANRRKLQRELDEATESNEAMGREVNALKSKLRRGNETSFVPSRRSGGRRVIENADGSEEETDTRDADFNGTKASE
inactive: lapatinib 0.075 | pictilisib -0.002 | crizotinib 0.054 | duvelisib 0.055 | gandotinib -0.004 | tozasertib 0.031 | doramapimod -0.044 | bafetinib 0.303 | [2] -0.018 | nilotinib -0.072 | [3] -0.022 | dasatinib -0.043 | [4] -0.011 | [5] 0.014 | quisinostat 0.099 | tipifarnib -0.045 | [6] -0.029 | [7] 0.013 | [8] -0.032
active: [1] 0.279

NSL1 (UniProt Q96IY1)
inactive: lapatinib -0.003 | pictilisib -0.032 | crizotinib 0.051 | [1] 0.001 | duvelisib -0.033 | gandotinib 0.094 | tozasertib -0.01 | doramapimod -0.047 | bafetinib 0.034 | [2] 0.006 | nilotinib -0.018 | [3] 0.005 | dasatinib -0.01 | [4] -0.014 | [5] 0 | quisinostat -0.009 | tipifarnib 0.024 | [6] -0.003 | [7] 0.01 | [8] -0.007

NUCB2 (UniProt P80303)
inactive: lapatinib -0.006 | pictilisib -0.006 | crizotinib 0.041 | duvelisib 0.008 | gandotinib -0.044 | tozasertib 0.003 | doramapimod -0.024 | bafetinib -0.022 | [2] -0.126 | nilotinib -0.016 | [3] 0.015 | dasatinib 0.007 | [4] -0.019 | [5] -0.009 | quisinostat 0.016 | tipifarnib 0.011 | [6] -0.003 | [7] -0.001 | [8] 0.014
active: [1] 0.253

N6AMT1 (UniProt Q9Y5N5)
inactive: lapatinib -0.018 | pictilisib -0.038 | crizotinib -0.02 | duvelisib -0.017 | gandotinib -0.033 | tozasertib 0.008 | doramapimod 0.014 | bafetinib -0.109 | [2] -0.098 | nilotinib -0.009 | [3] 0.1 | dasatinib 0.002 | [4] 0.018 | [5] 0.013 | quisinostat 0 | tipifarnib 0.06 | [6] -0.013 | [7] -0.027 | [8] 0.037
active: [1] 0.34
